Here are results for 31 compounds from PubChem BioAssay (NCATS).

Inconclusive results are not listed. A number with no mark means an inactive call. Activity calls are given as the source filed them. Calls follow the shape of the dose curve; as a rule, active = well fitted curve in the direction sought with a large enough effect; inconclusive = small, poorly fitted or top-dose-only effect, or another doubt; inactive = no such curve, though single readings can be large; an effect the other way counts as inactive or inconclusive.

A short description of test [1]: qHTS for Inhibitors of the Aldehyde Dehydrogenase Family (ALDH1A2, ALDH1A3, ALDH2, ALDH3A1) (AID 2061307). Also: nearly all actives have a fitted effect of over 50% in size. As to Potency: test system not described further here; potency is read from the fitted curve at half-maximal effect.
Test [2] addresses Aldehyde dehydrogenase, mitochondrial (Homo sapiens) (UniProt P05091). The experiment in a line: qHTS for Inhibitors of the Aldehyde Dehydrogenase Family (ALDH2) Primary screen (AID 2061308).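 Also: plate controls were vehicle for no effect and reference inhibitor for full effect; nearly all actives have a fitted effect of over 55% in size.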
The target in test [3] is Retinaldehyde dehydrogenase 3 (Homo sapiens) (UniProt P47895). Put plainly: qHTS for Inhibitors of the Aldehyde Dehydrogenase Family (ALDH1A3) Confirmatory screens (AID 2061311; also: nearly all actives have a fitted effect of over 60% in size; also: potency is read from the fitted curve at half-maximal effect). (qHTS replaces the single test concentration by a dilution series.)
For test [4] the target is unchanged. The experiment in a line: qHTS for Inhibitors of the Aldehyde Dehydrogenase Family (ALDH1A3) Primary screen (AID 2061315). Also: potency is read from the fitted curve at half-maximal effect.
For test [5], the target named is Aldehyde dehydrogenase 1A1 (Homo sapiens) (UniProt P00352). The experiment in a line: qHTS for Inhibitors of the Aldehyde Dehydrogenase Family (ALDH1A1) Confirmatory screens (AID 2061316). Also: nearly all actives have a fitted effect of over 65% in size. Also: potency is read from the fitted curve at half-maximal effect.
Test [6] can be described thus: BET inhibitor-based combinations targeting novel dependencies in MECOM-rearranged (r) AML: SET-2 cell line (AID 2202231).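 Also: plate controls were DMSO treated cells for no effect and wells without cells for full effect; nearly all actives have a fitted effect of over 35% in size.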 To be noted: SET-2 AML cells viability, CellTiter-Glo luminescence, 48 h; viability: stronger effect = lower value, series mostly up to about 46 µM. In a few lines: (§1)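 Luminescent ATP readout (CellTiter-Glo) after 48 hr drug exposure gives viability. Curves span 11 concentrations and are normalized to DMSO and empty wells. Activity is reported as area under the curve and its Z-transform within each cell line.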
Background: ATP-based viability assays read luminescence as a measure of living cells.

Test [7] can be described thus: BET inhibitor-based combinations targeting novel dependencies in MECOM-rearranged (r) AML: MV-4-11 cell line (AID 2202233). Also: potency is read from the fitted curve at half-maximal effect; nearly all actives have a fitted effect of over 45% in size. Put shortly: (§2)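 Luminescent ATP readout (CellTiter-Glo, 15 min at room temperature) after 48 hr drug exposure gave viability. Dose-response curves, normalized to DMSO and empty-well controls, were summarized as area under the curve and its mean-centred Z-score.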

Test [8] in a line: BET inhibitor-based combinations targeting novel dependencies in MECOM-rearranged (r) AML: UCSD-AML1 cell line (AID 2202235).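 Also: series mostly up to about 46 µM; plate controls were DMSO vehicle wells for no effect and blank wells for full effect; nearly all actives have a fitted effect of over 40% in size.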 In a few lines: as §2
The nature of test [9]: BET inhibitor-based combinations targeting novel dependencies in MECOM-rearranged (r) AML: AML-191 cell line (AID 2202236;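 also: plate controls were vehicle wells for no effect and wells without cells for full effect; nearly all actives have a fitted effect of over 35% in size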). In a few lines:
as §1

Test [10] in a line: BET inhibitor-based combinations targeting novel dependencies in MECOM-rearranged (r) AML: AML-194 cell line (AID 2202237;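 also: plate controls were vehicle wells for no effect and wells without cells for full effect; nearly all actives have a fitted effect of over 40% in size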). In a few lines:
as §1

The nature of test [11]: BET inhibitor-based combinations targeting novel dependencies in MECOM-rearranged (r) AML: OCI-AML3 cell line (AID 2202232).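 Also: series mostly up to about 46 µM; plate controls were DMSO vehicle wells for no effect and wells without cells for full effect; nearly all actives have a fitted effect of over 35% in size.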 Conditions: Potency: OCI-AML3 viability. In a few lines:
as §1

Test [12] can be described thus: BET inhibitor-based combinations targeting novel dependencies in MECOM-rearranged (r) AML: HNT-34 cell line (AID 2202234).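 Also: plate controls were vehicle wells for no effect and cell-free wells for full effect; nearly all actives have a fitted effect of over 35% in size.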 In a few lines: as §2

Take `C/C(=C\c1cccc(C(F)(F)F)c1)C1Nc2cccc3cccc(c23)N1`: the Potency entry in test [1], in test [2] and in test [4] was “inactive” throughout. The Potency in test [3] was 11.3 µM (active).
`COc1ccc(C2Nc3ccccc3C(=O)N2Cc2ccccc2OC)cc1COc1ccc(NC(C)=O)cc1` (stereo not given): the Potency is 2.25 µM (active) in test [1] and 22.5 µM (active) in test [5]. In addition, the Potency result in test [2] and in test [4] was “inactive” in each case.
Consider `COc1cc(/C=C2\C(=O)Nc3ccccc32)ccc1O`, for which the Potency entry in test [1], in test [2] and in test [4] was “inactive” in each case.
As for `CC(=O)N1CCc2cc(-c3nc(NC(=O)Cc4ccc5c(c4)OCO5)sc3C)ccc21`, the Potency in test [1] is 2.01 µM (active); in [5], 10.1 µM (active). Also, the Potency result in [2] and in test [4] was “inactive” in each case.
As for `O=C(c1cccs1)c1nonc1C(=O)c1cccs1`, the Potency result in test [1], in test [2] and in test [4] was “inactive” in each case.
Turning to `CN(Cc1ccco1)c1ncnc2ccc(-c3ccoc3)cc12`, the Potency result in test [1], in [2] and in [4] was “inactive” each time. Also, the Potency in test [5] was 12.7 µM (active).
For the compound `CSc1ccc(-c2cnc(N3CCC(C(N)=O)CC3)s2)cc1`, in test [1], the Potency was 3.18 µM (active). Moreover, the Potency entry in test [2] and in test [4] was “inactive” throughout.
Turning to `COC(=O)c1ccc(O)c2ncc(-c3ccc(C(=O)N4CCNCC4)cc3)cc12`, the Potency entry in test [1], in test [2], in [4] and in test [5] was “inactive” each time.
In the case of `O=C(O)C1CCN(c2ncc(-c3ccc4c(c3)OCCCO4)s2)CC1`, the Potency was 1.52 µM (active) in test [1] and 0.447 µM (active) in test [4]. The Potency result in [2] was “inactive”.
In the same order, the values of `O=C(Nc1nc(-c2ccccc2)cs1)c1ccncc1NS(=O)(=O)c1ccccc1Cl` are 22.5 µM (active), “inactive” and “inactive”.
Regarding `N#Cc1nc(-c2ccc(COc3ccccc3)o2)oc1N1CCN(c2ccccc2)CC1`, the Potency entry in test [1] and in test [3] was “inactive” throughout.
On to `OCc1ccc(-c2ccc3ncnc(NCCc4cnc[nH]4)c3c2)o1`, for which the Potency entry in [1], in test [2] and in test [4] was “inactive” in each case. In test [5], the Potency was 10.1 µM (active).
With `O=S(=O)(c1ccc2c(c1)OCO2)N1CCN(S(=O)(=O)c2c(F)cccc2F)CC1`, the Potency entry in test [1], in test [2] and in test [4] was “inactive” in each case.
On to `Cc1ccc(-n2c(C)cc(-c3nnc4n3CCCCC4)c2C)cc1`, for which the Potency result in test [1], in test [2], in test [4], in test [8], in test [9] and in test [10] was “inactive” throughout. The Potency is 20.1 µM (active) in test [5] and 23.5 µM (active) in test [7]. Further, in test [6], the viability was 104%.
For `CNc1sc(-c2cccc3ccccc23)nc1C(=O)OC`, the Potency is 15.9 µM (active) in test [1] and 14.2 µM (active) in test [5]. The Potency result in test [2] and in [4] was “inactive” each time.
Turning to `N#Cc1ccc(CNc2nc(-c3ccccc3C(F)(F)F)nc3ccccc23)cc1`, the Potency in test [1] is 17.9 µM (active); in test [5] it was 14.2 µM (active). Also, the Potency result in test [2] and in test [4] was “inactive” in each case.
On to `O=C(O)c1ccc(-n2cccc2/C=C2\SC(=O)N(Cc3ccc(Br)cc3)C2=O)cc1`, for which the Potency in test [1] is 5.04 µM (active). For the same compound, the Potency entry in test [2], in test [4] and in test [5] was “inactive” throughout.
For the compound `NC(=O)C1CCN(c2nc(-c3ccccc3N)cs2)CC1`, the Potency in [1] is 7.12 µM (active); in test [5], 12.7 µM (active). Moreover, the Potency result in [2] and in test [4] was “inactive” each time.
Regarding `NC(=O)C1CCN(c2nc(-c3ccccc3[N+](=O)[O-])cs2)CC1`, the Potency in test [1] is 12.7 µM (active); in test [5], 5.04 µM (active). Besides, the Potency entry in test [2] and in test [4] was “inactive” in each case.
In the case of `COc1cccc(CN2C(=O)c3ccccc3NC2c2ccc(OC)c(COc3ccc(NC(C)=O)cc3)c2)c1` (stereo not given), in test [1], the Potency is 3.55 µM (active). The Potency entry in [2] and in test [4] was “inactive” each time.
With `CCCCN(C)C(=O)Cn1nc(-c2ccc(Cl)cc2)ccc1=O`, the Potency entry in test [1], in [2] and in test [4] was “inactive” each time.
`COc1ccc(C2Nc3ccccc3C(=O)N2Cc2ccccc2Cl)cc1COc1ccc(NC(C)=O)cc1` (stereo not given): the Potency in test [1] was 8.96 µM (active). In addition, the Potency entry in test [2] and in test [4] was “inactive” in each case.
For the compound `NCC(=O)Nc1cncc(-c2nn3c(=O)cc(N4CCNCC4)nc3s2)c1`, the Potency entry in test [1], in [2], in [4], in [11], in test [12] and in test [8] was “inactive” each time. For the same compound, the Potency result in test [9] and in [10] was “inactive” throughout. Moreover, in test [6], the viability was 111%.
As for `C/C=C/C=C/C(O)=C1/C(=O)[C@]2(C)C3/C(=C(O)/C=C/C=C/C)C(=O)C4(C)C1[C@]1(C)O[C@@]4(O)[C@@]3(C)O[C@@]12O`, the Potency result in test [1], in test [2] and in test [4] was “inactive” throughout. In addition, the Potency in test [5] was 12.3 µM (active).
As for `COc1cccc(CNc2ccc(S(=O)(=O)Nc3ccc(C)nc3)cc2)c1O`, the Potency result in test [1], in [2], in test [4] and in [5] was “inactive” throughout.
For `O=C(O)c1ccc(O)c2ncc(-c3ccc(C(=O)N4CCNCC4)cc3)cc12`, the Potency entry in test [1], in test [2], in test [4] and in test [5] was “inactive” each time.
On to `Cc1cc(NC(=O)c2ccc(NC(=O)Cc3ccc(Cl)c(Cl)c3)cc2)no1`, for which the Potency entry in test [1], in test [2] and in test [4] was “inactive” in each case.
`COc1ccc(C2Nc3ccccc3C(=O)N2Cc2ccccc2)cc1COc1ccc(NC(C)=O)cc1` (stereo not given): the Potency in test [1] is 3.18 µM (active). Besides, the Potency result in test [2] and in test [4] was “inactive” in each case.
With `CC(=O)C1CCN(c2ncc(-c3cccc(N(C)C)c3)s2)CC1`, the Potency in test [1] was 5.65 µM (active); in test [5] it was 10.1 µM (active). Moreover, the Potency result in test [2] and in test [4] was “inactive” in each case.
Regarding `COc1ccc(C2Nc3ccccc3C(=O)N2Cc2ccco2)cc1COc1ccc(NC(C)=O)cc1` (stereo not given), the Potency entry in test [1], in test [2] and in test [4] was “inactive” in each case.
Turning to `O=C(OCC#CCSc1nnc(-c2cccc3ccccc23)o1)c1ccc(Br)cc1`, the Potency entry in [1], in [2], in [4] and in test [5] was “inactive” each time.

A word on the viability: it is a read-out of living cells in per cent, often relative to untreated cells.
